Results: ChEMBL document CHEMBL3988442, “University of Dundee, Small-Polar-MMV Screening Library” (2021)
About 13,000 (27%) of roughly 48,000 compounds showed an effect of 50% or more. Some of the results follow.

test system: Wolbachia pipientis; test: Anti-Wolbachia Cell-Based Screen; assay type: functional; set-up: scale not given: in the data most compounds retested in dose-response had high values; settings: 5 µM

In order of falling “Percent Effect” value:
1. Cc1cc(-c2ccc(=O)n(CCNC(=O)C3CCCCC3)n2)c(C)o1  127.3%
2. O=C1CCC(=O)N1c1nn(Cc2ccccc2Cl)cc1Cl  119%
3. O=C(O)C(F)(F)F.O=C(O)[C@]12CCCN(CC3CCOC3)C[C@H]1CN(c1ncccn1)C2 (stereo partly drawn)  119%
4. Cc1cnc(N2C[C@@H]3CN(C4CCOC4)CCC[C@]3(C(=O)O)C2)nc1.O=C(O)C(F)(F)F (stereo partly drawn)  115.6%
5. O=C(O)C(F)(F)F.O=C(O)[C@]12CCCN(C3CCOC3)C[C@H]1CN(c1nncs1)C2 (stereo partly drawn)  113.4%
6. O=C1CCC(=O)N1c1nn(Cc2ccccc2)cc1Cl  98.19%
7. O=C1CCC(=O)N1c1nn(Cc2ccc(F)cc2)cc1Cl  96.9%
8. O=C1CCC(=O)N1c1nn(Cc2c(F)cccc2Cl)cc1Cl  84.15%
9. Cc1cc(-c2ccc(=O)n(CCNC(=O)C3CCC3)n2)c(C)o1  82.02%
10. O=C1CCC(=O)N1c1nn(Cc2cccc(F)c2)cc1Cl  81.78%
11. O=C(c1cnc(Cc2c(Cl)cccc2Cl)nc1O)N1CCNCC1  20.47%
12. CN1CCN(Cc2ccccc2Cl)CC12CCC(=O)N(CC1CC1)CC2 (stereo not drawn)  19.23%
13. Cc1noc(C)c1CCCNC(=O)C1CCN(C(=O)C2CC2)CC1  11.33%
14. CCn1cc(C(=O)N(C)Cc2c(F)cccc2Cl)cn1  10.91%
15. O=c1ccc(-c2cccs2)nn1CN1CCN(Cc2ccccc2)CC1  10.59%
16. Cc1noc(C)c1CCCNC(=O)C1CCN(C(=O)C2CCC2)CC1  9.148%
17. c1ccc(CN2CCN(Cc3cscn3)CC2)cc1  8.549%
18. COCC(=O)Nc1ccccc1-c1ccc(=O)n(C)n1  7.916%
19. CC(C)C1CN(c2ncccc2Cl)CCC(=O)N1Cc1ccc(F)cc1 (stereo not drawn)  6.297%
20. Cc1cnc(N2C[C@@H]3CN(Cc4ccco4)CCC[C@]3(C(=O)O)C2)nc1.O=C(O)C(F)(F)F  5.679%
21. CN(C)S(=O)(=O)N1CCCCC1CCc1ccc(O)cc1 (stereo not drawn)  3.428%
22. Cc1cc(C(=O)N2CCc3nnc(N(C)C)cc3C2)c(C)n1C1CC1  2.988%
23. Cc1cc(C(O)CCNC(=O)COc2ccccc2F)c(C)o1 (stereo not drawn)  1.741%
24. O=C(c1ncoc1-c1ccco1)N(Cc1ccco1)CC1CCCO1 (stereo not drawn)  1.49%
25. O=C(O)C(F)(F)F.O=C(O)C(F)(F)F.O=C(O)[C@]12CCCN(Cc3ccncc3)C[C@H]1CN(c1ncccn1)C2  1.194%
26. CNC(=O)C1CCC2(CCN(c3nncs3)CC2)CO1.O=C(O)C(F)(F)F (stereo not drawn)  1.191%
27. Cc1nsc(NCCNS(=O)(=O)c2cccc(Cl)c2)n1  1.185%
28. Cc1noc(C)c1CCCNC(=O)C1CCN(C(C)C)CC1  1.059%
29. O=C(NCCNC(=O)C1CCCCC1)NCCn1cccc1  0.3641%
30. CC(C)NC(=O)NCCn1cnc(C2CCCC2)cc1=O  -0.7993%
31. O=C1N(c2cccc(Cl)c2)Cc2nc(=O)n(Cc3cccc(F)c3)n21  -1.382%
32. O=C1N(Cc2ccccc2)C[C@H]2CN(Cc3ccccc3Cl)CCN12  -1.651%
33. CS(=O)(=O)c1nnc(NC(=O)CCc2cccc(Cl)c2)[nH]1  -4.467%
34. O=C(NCCCNC(=O)C1CCC1)NCCn1cccc1  -4.539%
35. O=C(C1CCC2(CCN(c3nncs3)CC2)CO1)N1CCCC1.O=C(O)C(F)(F)F (stereo not drawn)  -6.023%
36. Cc1cc(CN(C)C(=O)NCc2ccnc(SC(C)(C)C)c2)no1  -6.174%
37. COCCc1noc(C2CCN(C(=O)Nc3cccs3)CC2)n1  -7.09%
38. Cc1ccc(CN(CCCO)Cc2nc3ccccc3[nH]2)s1  -7.789%
39. Cc1ccc(CN2CCC[C@]3(C(=O)O)CN(c4ncccn4)C[C@@H]3C2)o1.O=C(O)C(F)(F)F  -9.127%
40. O=C(O)C(F)(F)F.O=C(O)[C@]12CCCN(Cc3ccccc3)C[C@H]1CN(c1ncccn1)C2  -10.65%
41. COc1ccc(-c2n[nH]cc2CN(C)CCC2CCOCC2)cc1F  -12.67%
42. CNC(=O)[C@@H]1C[C@@H](N)CN1C(=O)CCSCc1ccc(F)cc1  -13.45%
43. COc1nccnc1N1CCN(Cc2ccc(F)cc2)C(=O)C1  -14.02%
44. COc1cc(OC)c(CNC(=O)NCC(=O)N(C)C)c(OC)c1  -14.89%
45. Fc1cccc(Cl)c1CN1CCn2c(nnc2C2CC2)C1  -25.63%
46. Cc1nc(N)nc(C)c1Cc1nc(C2CC2)n[nH]1  -31.49%
47. Cc1nsc(N2CCN(Cc3cccc(F)c3)CC2)n1  -33.99%
48. COc1ncccc1CNC(=O)CN1CCCCCC1=O  -54.83%
